An excerpt weighted towards active compounds, which were near 22% of everything screened.
Measles CPE – protection of cells from measles virus; 1.5% of 140,000 active; AID 841; protection (pct of control), % at 4 µM; Measles virus-infected cells, CPE protection, absorbance; in the data active = protection mostly above about 24%, no sharp cut-off; inactive = mostly below about 26%
CYP2C9 inh – inhibitors of human CYP2C9. P11712. CYP2C9 Supersomes, luciferin-H conversion, luminescence. inhibition, % at 5 µM. 20% of 96,000 active. AID 777;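 active = blocking of liver enzyme CYP2C9 beyond about 50% at 5 µM, limit read from the data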
Target sequence (P11712 whole entry, looked up): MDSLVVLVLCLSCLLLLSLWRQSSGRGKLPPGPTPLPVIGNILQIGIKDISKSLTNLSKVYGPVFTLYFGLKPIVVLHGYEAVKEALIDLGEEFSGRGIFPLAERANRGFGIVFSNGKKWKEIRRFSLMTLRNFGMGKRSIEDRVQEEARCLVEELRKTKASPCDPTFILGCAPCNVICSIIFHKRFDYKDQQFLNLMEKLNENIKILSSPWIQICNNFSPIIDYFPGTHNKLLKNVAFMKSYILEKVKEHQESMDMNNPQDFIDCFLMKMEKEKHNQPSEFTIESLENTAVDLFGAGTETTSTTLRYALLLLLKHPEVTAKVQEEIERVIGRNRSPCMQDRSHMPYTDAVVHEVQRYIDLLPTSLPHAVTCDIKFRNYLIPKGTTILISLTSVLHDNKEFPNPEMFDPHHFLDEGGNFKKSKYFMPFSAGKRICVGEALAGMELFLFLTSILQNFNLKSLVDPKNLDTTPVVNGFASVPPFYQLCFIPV
CYP2C19 activ – activators of human cytochrome P450 2C19. P33261. recombinant CYP2C19, luciferin-H EGE luminescence; stronger effect = higher value; 0 = fully inhibited enzyme, 1 = untreated enzyme. activation factor at 5 µM. 96,000 tested, under 10 active. AID 1025;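 active = activation factor of at least 2 at 5 µM in the primary screen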;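 note: 0 = wells with 2.5 mM tranylcypromine and 1 = vehicle-only wells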
CYP2C19 inh – inhibitors of human CYP2C19; inhibition, % at 5 µM; P33261; CYP2C19 Supersomes, luciferin-H EGE luminescence, 30 min; 21% of 96,000 active;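 active = CYP2C19 inhibition above a set limit at 5 µM in the primary screen, cut at about 50% in these data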;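 note: plate controls were negative control wells for no effect and 2.5 mM tranylcypromine positive control for full effect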
CYP2C9 activ – CYP2C9 (human) activation; activation factor at 5 µM; recombinant CYP2C9, luciferin-H conversion, luminescence; stronger effect = higher value; factor 1 = untreated enzyme, 0 = blocked; AID 1024; P11712; 1.4% of 96,000 active;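 active = activation factor of 2 or more for CYP2C9 at a 5 µM dose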;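 note: 0 = sulfaphenazole-blocked wells and 1 = vehicle-only wells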
* hit, by the source's call; . = not tested or not shown.

SMILES	Measles CPE	CYP2C9 inh	CYP2C19 activ	CYP2C19 inh	CYP2C9 activ
Cn1cnnc1SCC(=O)NCCc1ccccc1	3	-7	0.8	23	1.1
Cc1ccc(C(=O)/C=C/c2cn(CN3CCN(C)CC3)c3ccccc23)cc1	1	79*	0.7	32	0.2
COc1ccc(OCC(=O)Nc2cccc3cccnc23)cc1	10	-40	0	97*	1.4
CC(Oc1ccccc1)C(=O)Nc1ccc(C(N)=O)cc1 (stereo not drawn)	1	28	0.5	48	0.7
O=C(Cn1cnc2c(cnn2-c2ccc(F)cc2)c1=O)N1CCN(c2ccccc2F)CC1	20	4	0.8	20	1
O=C(NCc1ccco1)C(c1ccccc1F)N(CC1CCCO1)C(=O)Cn1nnc2ccccc21 (stereo not drawn)	12	12	1	2	0.9
Cc1ccc(NC(=O)C(OC(=O)c2ccc(C=O)cc2)c2ccccc2)cc1Cl (stereo not drawn)	12	.	.	.	.
COc1ccc(C)cc1S(=O)(=O)N(C)CC(=O)Nc1ccc2c(c1)OCCO2	.	83*	0.6	39	0.2
COc1ccc(CCNC(=O)CCSc2nc(-c3ccco3)cc(C(F)(F)F)n2)cc1OC	3	91*	0.1	88*	0.1
Cc1cccc(C)c1NC(=O)CN1C(=O)S/C(=C\c2cccn2-c2cccc(C(=O)O)c2)C1=O	17	86*	1	3	0.1
CCC(C)(C)n1nnnc1C(c1ccc(OC)c(OC)c1)N1CCN(c2ccc(OC)cc2)CC1 (stereo not drawn)	59*	88*	0.4	57*	0.1
O=C(CCN1C(=O)C2CC=C(Cl)CC2C1=O)Nc1ccccc1O (stereo not drawn)	4	42	0.4	59*	0.6
CCOc1ccc2[nH]c(=O)c(C(c3nnnn3C3CCCCC3)N3CCN(CC)CC3)cc2c1 (stereo not drawn)	5	9	0.9	7	0.9
c1ccc2c(CNc3ccc(CNc4ncn[nH]4)cc3)cccc2c1	6	.	.	.	.
Cc1cccc(OCC(=O)OC2CCN(C)CC2)c1	14	.	.	.	.
O=c1cc(Cl)[nH]c(=O)n1CCNc1ncc(C(F)(F)F)cc1Cl	2	100*	0.3	68*	0
COc1ccc(CCNc2nnc(Sc3nnnn3-c3ccccc3)s2)cc1OC	8	8	0.3	73*	0.9
O=C(Nc1cccc(-c2cn3cccnc3n2)c1)c1ccc2c(c1)OCO2	8	60*	0.9	10	0.4
O=C(OCC#CCSc1nnc(-c2ccccc2)o1)c1ccco1	12	58*	0.1	88*	0.4
CC(C)Oc1ccc(C(=O)NCc2ccco2)cc1	2	12	0.3	70*	0.9
O=C(OCC1COc2ccccc2O1)c1c(F)cccc1F (stereo not drawn)	4	84*	0	97*	0.2
O=C(CCN1CCCCC1)Nc1ccc(Br)cc1	13	.	.	.	.
O=C(c1cccnc1)N1CCN(c2c(Cl)cccc2[N+](=O)[O-])CC1	5	29	0.2	82*	0.7
COC(=O)c1ccc(CSc2ccc3nnc(-c4ccccn4)n3n2)o1	10	21	0.8	20	0.8
CS(=O)(=O)N(CC(=O)Nc1ccccc1C(=O)NCCc1ccccc1)c1ccc2c(c1)OCCO2	2	94*	0.1	87*	0.1
SMILES	Measles CPE	CYP2C9 inh	CYP2C19 activ	CYP2C19 inh	CYP2C9 activ
CCOC(=O)c1c(-c2ccccc2)csc1NC(=O)C(C)NCc1ccco1 (stereo not drawn)	12	.	.	.	.
O=C(NCc1ccc2c(c1)OCO2)c1ccc(CS(=O)(=O)c2ccc(Br)cc2)o1	15	95*	0.5	55*	0.1
COc1ccc(C)cc1NC(=O)c1ccc(OC(F)F)cc1	9	.	.	.	.
CCc1ccc(/C=C\C(=O)N2CCc3ccccc3C2)cc1	1	18	0.8	17	0.8
CCc1ccc(NS(=O)(=O)c2cc(OC)ccc2OC)cc1	8	68*	0.5	54*	0.3
COc1ccc(NC(=O)C2CCN(C(=O)NCc3ccccc3)CC2)cc1	4	9	1	0	0.9
Cc1ccc(CSCC(=O)N2CCOCC2)cc1	3	-15	0.3	75*	1.2
COc1ccccc1NC(=O)C1CCCN(S(=O)(=O)c2cnc[nH]2)C1 (stereo not drawn)	15	61*	0.4	62*	0.4
CCN(CC)S(=O)(=O)c1ccc2[nH]cc(C(=O)NCCc3ccc(OC)c(OC)c3)c(=O)c2c1	1	60*	0.4	57*	0.4
